# PubChem BioAssay AID1851 (National Center for Advancing Translational Sciences (NCATS), 2009)
# Where “and” joins values, the source holds several entries; their conditions need not be identical. Equal values may be shown once. About 5,700 (36%) of roughly 16,000 compounds were called active. Inconclusive results (about 24%) are left out. Calls follow the shape of the dose curve; as a rule, active = well fitted curve in the direction sought with a large enough effect; inconclusive = small, poorly fitted or top-dose-only effect, or effect the other way; inactive = no such curve, though single readings can be large or run the other way. This is one part of the list. The source holds several records for some structures; these can differ, active in one and inactive in another.
# Molecular target: Cytochrome P450 1A2 (Homo sapiens) (UniProt P05177)
# Sequence (P05177 whole entry, looked up): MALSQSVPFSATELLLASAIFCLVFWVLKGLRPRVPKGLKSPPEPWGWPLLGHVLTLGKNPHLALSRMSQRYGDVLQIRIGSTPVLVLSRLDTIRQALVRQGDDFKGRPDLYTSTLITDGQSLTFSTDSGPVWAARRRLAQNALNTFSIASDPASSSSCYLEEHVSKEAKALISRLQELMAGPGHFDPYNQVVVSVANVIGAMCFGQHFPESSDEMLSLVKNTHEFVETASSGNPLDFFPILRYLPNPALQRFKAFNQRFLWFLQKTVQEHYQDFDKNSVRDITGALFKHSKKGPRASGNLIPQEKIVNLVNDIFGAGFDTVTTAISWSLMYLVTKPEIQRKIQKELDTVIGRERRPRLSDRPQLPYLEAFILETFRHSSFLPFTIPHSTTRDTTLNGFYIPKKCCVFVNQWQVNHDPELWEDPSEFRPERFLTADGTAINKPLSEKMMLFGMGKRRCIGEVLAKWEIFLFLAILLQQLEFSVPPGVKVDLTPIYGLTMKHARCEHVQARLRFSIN
# Test: Cytochrome panel assay with activity outcomes
# Conditions: recombinant CYP, pro-luciferin dealkylation, luminescence, p450-cyp1a2; series mostly up to 57.1 µM; activity, negative = inhibition: at the top concentration
# % is scaled to controls: 0 for no effect and ±100 for the full control effect.
SMILES,AC50,"activity, negative = inhibition"
COc1cccc(Sc2cc(N3CCOCC3)nc(-c3ccccc3)n2)c1,2.51 µM (active),
Oc1c(CN2CCOCC2)cc(-c2ccccc2)cc1CN1CCOCC1,,-25.6% (inactive)
COCC(=O)N1CCC[C@@]2(CCN(Cc3ccccc3OC)C2)C1,,6.76% (inactive)
COCCn1c(=O)c(-c2ccc(OC)cc2)nc2cnc(OC)nc21,3.16 µM (active),
NC1=NC2(CCCCC2)N=C(Nc2ccc(F)cc2F)N1,,-15.7% (inactive)
COC(=O)c1cc(OC)c(OC)cc1NC(=O)CSc1ccccc1,1.78 µM (active),
c1ccn(-c2ccc(N3CCOCC3)cc2)c1,0.251 µM (active),
O=C(Nc1ccc(Cl)cc1)OCc1cc(-c2ccccc2)on1,2.24 µM (active),
CS(=O)(=O)N1CCC[C@@]2(CCN(C(=O)Nc3ccccc3)C2)C1,,-16.3% (inactive)
CCOCCCN1C(=O)CN(C2CCCCCC2)C(=O)C1c1ccc(OC)cc1 (configuration not stated),,-10.7% (inactive)
Nn1c(SCC(=O)N2CCOCC2)nnc1-c1ccccc1Cl,,0.0084% (inactive)
CCOC(=O)c1cc2c(C)n(-c3ccc(C)cc3)c(C)c2ccc1=O,12.6 µM (active),
CC(C)NC(=O)c1ccc(-c2cccc(C(F)(F)F)c2)o1,0.398 µM (active),
Cc1ccccc1C(=O)NC(C)c1ccc2c(c1)CCCC2 (configuration not stated),11.2 µM (active),
O=C(O)c1cccnc1Nc1cccc(C(F)(F)F)c1,5.01 µM (active),
CC(C)CCNC(=S)NC1CCCC1,14.1 µM (active),
CC(C)=CCC/C(C)=C/CO/N=C1/C[C@@H](O)[C@@H](O)[C@@H]2[C@@H]3C(=O)N(Cc4ccc5c(c4)OCO5)C(=O)[C@H]3CC[C@@H]12,,-3.81% [at 11.4 µM] (inactive)
Cc1noc(C)c1-c1ccc2ncnc(NCc3cccs3)c2c1,0.398 µM (active),
Cn1c(C(=O)O)c(CC(=O)NCC2COc3ccccc3O2)c2ccccc21 (configuration not stated),,-29.5% (inactive)
C=CCNc1sc(C(=O)c2ccccc2)c(N)c1C#N,3.16 µM (active),
COc1ccc2nc(/N=C\N(C)C)sc2c1,0.631 µM (active),
N#C/C(=C\c1ccc(O)c(O)c1)C(N)=O,39.8 µM (active),
COc1ccc(C(=O)c2cnc3ccccc3c2-c2ccccc2)cc1,15.8 µM (active),
CN(C)S(=O)(=O)Oc1ccc(Cl)cc1C(=O)Nc1cccc(C(F)(F)F)c1,7.08 µM (active),
CCN=C1NN=C(c2ccc(C)cc2)CS1,20 µM (active),

SMILES,AC50,"activity, negative = inhibition"
CN1CCN(c2ncnc3ccc(-c4ccccc4C#N)cc23)CC1,3.16 µM (active),
Cc1nnc(NC(=O)CSc2ncnc3c2cnn3-c2ccccc2C)s1,,1.29% (inactive)
Clc1ccccc1-c1ccc2ncnc(N3CCNCC3)c2c1,2 µM (active),
O=C(Nc1nnc(SCc2ccc(Cl)cc2Cl)s1)C1COc2ccccc2O1 (configuration not stated),,-14.7% (inactive)
CC1CCCC(C)N1C(=O)c1cc(-c2ccc(Cl)c(Cl)c2)on1 (configuration not stated),5.01 µM (active),
COC(=O)c1ccc(C2C(Oc3ccccc3)C(=O)N2CCc2ccc(OC)c(OC)c2)cc1 (configuration not stated),,4.21% (inactive)
Cc1ccc(Oc2cc(N3CCOCC3)nc(-c3ccccc3)n2)cc1,2.51 µM (active),
CC(=O)O[C@H]1CC[C@@]2(C)C(=CC[C@@H]3[C@@H]4CC[C@H](c5cc(C(F)(F)F)n(C(C)=O)n5)[C@]4(C)CC[C@@H]32)C1,,-13.7% [at 11.4 µM] (inactive)
O=C(Cn1nnc2ccccc21)N1CCCCC1,,-2.49% (inactive)
O=C(NCc1ccccc1Cl)C1CCN(S(=O)(=O)N2CCC3(CC2)OCCO3)CC1,,-0.431% (inactive)
Cc1nc2cnc(N3CCNCC3)nc2n(Cc2cccs2)c1=O,0.631 µM (active),
COc1cccc(N=Cc2c[nH][nH]c2=O)c1,1 µM (active),
COCC(C)NCc1cccc(C)c1 (configuration not stated),,-15.4% (inactive)
COc1ccc(-n2nc3cc(C)c(NC(=S)NC(=O)c4ccccc4C)cc3n2)cc1,,-17.3% (inactive)
c1ccc2cc(-c3csnn3)ccc2c1,0.112 µM (active),
C(=C\c1nnc(-c2cccs2)o1)/c1ccccc1,2.51 µM (active),
COc1ccccc1CCn1c(=O)c(-c2cccc(F)c2)nc2cncnc21,1.58 µM (active),
O=c1c(-c2cc(F)cc(F)c2)nc2cnc(Oc3ccccc3)nc2n1C1CC1,2.51 µM (active),
COC(=O)C/C=C\[C@@H](C)[C@@H](/C=N\O[C@@H](C)c1cn([C@H]2COC[C@H]2O)nn1)OC,,9.97% [at 11.4 µM] (inactive)
NCCNC(=O)c1ccc(Cl)cc1,12.6 µM (active) and 10 µM (active),
NC(=O)c1csc(-c2ccc(CO)o2)n1,,-13.1% [at 11.4 µM] (inactive)
Cc1ccc(Oc2nn[nH]n2)cc1,,-8.17% (inactive)
COC(=O)C1=C(NC(=O)c2cccc(OC)c2)CCS1,3.16 µM (active),
COc1ccc(NC(=O)CC#N)cc1OC,15.8 µM (active),
CC(C)CO/N=C1/C[C@@H](O)[C@@H](O)[C@@H]2[C@H]3C(=O)N(c4ccc(F)cc4F)C(=O)[C@@H]3CC[C@H]12,,0.352% [at 11.4 µM] (inactive)

SMILES,AC50,"activity, negative = inhibition"
COc1cc2c(cc1OC)[C@H](c1ccccc1)CN(C)CC2,,-1.36% (inactive)
Cc1nn(C(=O)CN2C(=O)c3ccccc3C2=O)c(C)c1Br,,-9.22% (inactive)
CC1(C)O[C@@H]2O[C@H]([C@H](O)CO/N=C3/[C@H]4O[C@@H]4[C@@H](O)[C@H]4[C@H]3CCn3c(=O)n(-c5ccccc5)c(=O)n34)[C@@H](O)[C@@H]2O1,,-7.71% [at 11.4 µM] (inactive)
COCCn1c(=O)c(-c2cccc(Cl)c2)nc2cncnc21,0.631 µM (active),
Cc1noc(C)c1-c1cc(NCc2ccccc2)ncn1,5.01 µM (active),
Cc1nc2cnc(Nc3ccccc3)nc2n(C)c1=O,1.26 µM (active),
O=C(Cn1cnc([N+](=O)[O-])n1)N/N=C/c1ccccc1O,4.47 µM (active),
C=C(C)C1CC=C(C)/C(=N/NC(=O)c2ccc(NC(=O)c3cccc(C)c3)cc2)C1 (configuration not stated),,-8.69% (inactive)
CCC(NC(=O)c1ccccc1NC(=O)c1ccco1)C(=O)NC1CCCCC1 (configuration not stated),,-16.4% (inactive)
CN(C)/C=C/C(=O)c1ccc(F)cc1,11.2 µM (active),
COc1ccc(Nc2ncc(C(=O)N3CCN(Cc4ccccc4)CC3)c3ccccc23)cc1,,-12.5% (inactive)
C[C@@]12CCC(=O)C=C1CC[C@@H]1[C@@H]2[C@H](O)C[C@]2(C)[C@@H]1CC[C@]2(O)C(=O)COC(=O)CCC(=O)O,,1.05% (inactive)
CN1C(C(=O)Nc2ccccn2)=C(O)c2ccccc2S1(=O)=O,inactive and 20 µM (active),
CCNc1ncc2nc(-c3ccc(F)cc3)c(=O)n(C[C@H]3CCCO3)c2n1,1.26 µM (active),
O=C(NCc1ccc(F)cc1)C1CCN(S(=O)(=O)N2CCCCC2)CC1,,-2.81% (inactive)
O=c1c(-c2cccc(Cl)c2)nc2cncnc2n1Cc1ccccc1Cl,2 µM (active),
Cc1ccc(S(=O)(=O)N(CCCN2CCCC2=O)Cc2cc3c(C)ccc(C)c3[nH]c2=O)cc1,,-21% (inactive)
O=C(O)c1ccccc1N/N=C\c1ccnc2ccccc12,11.2 µM (active),
CCCSc1nnc(CSc2nc3nc(C)cc(C)n3n2)o1,,0.494% (inactive)
Cc1noc(C)c1C(=O)N1CCC2(CCN(Cc3cc(C(F)(F)F)cc(C(F)(F)F)c3)CC2)CC1,,-21.2% (inactive)
C=CCN(CC=C)C(=O)C(=O)c1cc(C)n(-c2ccc([N+](=O)[O-])cc2)c1C,,-5.98% (inactive)
C=CC[N+]1(CC#CCOC(c2ccccc2)c2ccccc2)CCOCC1,,-6.25% (inactive)
CC(=O)NNc1cccc(Cl)n1,,-17.3% (inactive)
C[Si](C)(c1ccc(C(=O)O)cc1)c1ccc(C(=O)O)cc1,,-13% [at 11.4 µM] (inactive)
CN(C)Cc1cc(C(C)(C)C)ccc1-c1ccc(C(C)(C)C)cc1CN(C)C,,-17.9% [at 2.29 µM] (inactive)

SMILES,AC50,"activity, negative = inhibition"
COCC(=O)N1CCC2(CCCN(C(=O)Nc3ccc(OC)cc3)C2)CC1,,-12% (inactive)
COCCn1c(=O)c(-c2ccc(Cl)cc2)nc2cnc(N(C)C)nc21,1 µM (active),
CC1CCCN(C/C=C/c2ccccc2[N+](=O)[O-])C1 (configuration not stated),14.1 µM (active),
COc1ccc(CNc2cc(-c3cccc(NS(C)(=O)=O)c3)ncn2)c(OC)c1,15.8 µM (active),
CC1=NS(=O)(=O)c2cc(Cl)ccc2N1,3.16 µM (active) and 2 µM (active),
O=C1c2cccc3cccc(c23)C(=O)N1CC1CCN(CC(O)COc2ccc3ccccc3c2)CC1 (configuration not stated),0.562 µM (active),
COc1ccc(/C=N/NC(=O)CCCOc2ccc(Cl)cc2Cl)cc1[N+](=O)[O-],1.26 µM (active),
COC(=O)CN(c1ccc(OC)cc1)S(=O)(=O)c1c(C)noc1C,,-12.5% (inactive)
C/C(CC(=O)NC1CCCC1)=N\NC(=O)Cc1cccs1,,-21.3% (inactive)
COc1ccc(NC(=O)N2CC3(CCN(C(=O)c4ccc(OC)cc4)CC3)C2)cc1,,-21.6% (inactive)
Cc1nn(C(C)C(=O)Nc2sc3c(c2C#N)CCCC3)c(C)c1[N+](=O)[O-] (configuration not stated),3.55 µM (active),
CC(=O)NCCNc1ncnc2ccc(-c3ccc4c(c3)OCO4)cc12,0.501 µM (active),
COCC(=O)N1CCC2(CC1)CN(Cc1ccccc1OC)C2,,19.2% (inactive)
COC(=O)c1cc(-c2ccccc2)sc1NC(=O)CN1C(=O)c2ccccc2C1=O,0.708 µM (active),
Cc1ccc(C(=O)NCCNc2ccc(Cl)cc2[N+](=O)[O-])o1,2 µM (active),
O=[N+]([O-])c1ccc(N2CCC(=NOCc3ccc(Cl)cc3)CC2)cc1,,-21.2% (inactive)
O=c1c(-c2cccs2)nc2cnc(Oc3ccccc3)nc2n1C1CC1,2.51 µM (active),
CCc1c(O)c2c(c(O)c1C(C)=O)C(=O)c1c(cc(O)c(C(=O)O)c1C(=O)O)C2=O,,-33.1% [at 11.4 µM] (inactive)
Cn1cccc1C(=O)N1CCC2(CCN(C(=O)Nc3ccccc3)CC2)CC1,,-14.1% (inactive)
Cc1noc(C)c1C(=O)N1CCC2(CC1)CN(c1ccccc1)C2,,-18.7% (inactive)
CCc1c(C(=O)O)[nH]c2ccc(Br)cc12,5.01 µM (active),
Cc1c(C)n(C)c2ccc(C(=O)Nc3cccc4ccccc34)cc12,2 µM (active),
